Shown are actives, neighbours in structure and some others; about 2.9% of the full set was active somewhere.
SKN-1 inh – inhibitors of C. elegans SKN-1; C. elegans VP596 Pgst-4::GFP/RFP ratio, acrylamide-induced, 24 h; inhibition, % at 21.8 µM; actives 0.49% (n = 360,000);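 active means interference check ratio from 0.5 to 1.5 plus GFP to RFP signal ratio inhibition reaching or exceeding a fixed threshold, cut at about 30% in these data, passing the limit was not always enough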
NR1D1 modulator – modulates human Rev-erb alpha binding to DNA; P20393; Rev-erbα–FITC-DNA binding, fluorescence polarization, 90 min; activity, % at 10 µM; actives 0.79% (n = 370,000); AID 1259318;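 active means activity above about 14%, limit read from the data; passing the limit was not always enough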;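 further: 0% = DMSO wells with 35 nM protein and 100% = DMSO wells with 750 nM protein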
PG9 Ab binder – small molecules binding HIV-1 gp120 antibody PG9. TR-FRET gp120-PG9 antibody binding. inhibition, % at 6.7 µM. actives 0.43% (n = 360,000). AID 624416; in the data active means inhibition above about 8.5%
EP2 modulator – modulates human prostaglandin E2 receptor EP2 signaling. induction, % at 25 µM. actives 0.83% (n = 260,000). EP2-expressing cells, cAMP HTRF FRET, PGE2 co-stimulation. P43116;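 active means compounds whose cAMP rise, as percent of the full-agonist control response, exceeds 60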;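 further: rat C6 glioma line stably carrying human EP2 under a CMV promoter; the protocol text gives 20 µM as final concentration; 100% = response of wells given 1 µM PGE2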
Target sequence (P43116 whole entry, looked up): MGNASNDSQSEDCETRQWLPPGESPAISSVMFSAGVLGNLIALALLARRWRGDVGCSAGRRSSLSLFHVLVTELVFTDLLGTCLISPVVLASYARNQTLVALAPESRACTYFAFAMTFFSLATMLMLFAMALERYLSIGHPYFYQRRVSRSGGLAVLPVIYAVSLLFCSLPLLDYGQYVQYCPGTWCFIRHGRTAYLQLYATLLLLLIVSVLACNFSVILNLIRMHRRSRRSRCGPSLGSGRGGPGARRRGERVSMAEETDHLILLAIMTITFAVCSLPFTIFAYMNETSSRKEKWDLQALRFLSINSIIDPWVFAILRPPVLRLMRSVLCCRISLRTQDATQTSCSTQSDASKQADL
EP2 antag – EP2 receptor (human) inhibition; P43116; C6 glioma cells expressing human EP2, cAMP TR-FRET; cells stimulated with saturating PGE2; inhibition, % at 25 µM; actives 0.52% (n = 260,000); AID 1422;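 active means percent inhibition above 40 after rounding to a whole number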;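 further: rat C6 glioma host cells with rolipram phosphodiesterase inhibitor present; the protocol text gives 20 µM as final concentration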
RAM network inh – yeast RAM network inhibition; actives 1.8% (n = 190,000); inhibition, % at 50 µM; S. cerevisiae dse1pr::URA3 reporter, 5-FOA growth OD615, 2 d; analog-sensitive cbk1-as2 kinase mutant strain;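 active means inhibition above a set limit, 3 SD over mean compound inhibition, cut at about 8.4% in these data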;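 further: 0% = DMSO-only wells with no growth and 100% = 10 µM 1-NA-PP1 full growth; inhibition rescues growth on 5-FOA so higher OD means more RAM inhibition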
PG9 binder conf – PG9 antibody binding, confirmed; shares compounds with PG9 Ab binder; TR-FRET PG9 antibody binding, biochemical; inhibition, % at 6.7 µM; actives 90% (n = 1,500); in the data active means inhibition above about 9%
PGV04 counter – binds control antibody PGV04 in PG9 binder counter-screen | actives 95% (n = 1,500) | TR-FRET PGV04 antibody-gp120 binding, biochemical | inhibition, % at 6.7 µM | shares compounds with PG9 Ab binder; in the data active means inhibition above about 9.5%
PG9 binder DR – small molecules binding HIV-1 gp120 antibody PG9 | AID 651848 | 95 tested, under 10 active | IC50, µM | shares compounds with PG9 Ab binder | TR-FRET PG9 antibody-gp120 binding inhibition; in the data active means IC50 below about 10 µM
PGV04 binding DR – binds control antibody PGV04 in PG9 counter-screen | shares compounds with PG9 Ab binder | TR-FRET binding to control antibody PGV04 | IC50, µM | actives 20% (n = 95)
PG126 binding DR – counter-screen for PG9 binders: binding to control antibody PG126. TR-FRET binding to antibody PG126, counterscreen. actives 20% (n = 95). IC50, µM. shares compounds with PG9 Ab binder
* marks the source's active call; other numbers are inactive results; i = inactive; . = not tested or not shown. Unless noted, no stated cut-off is given here; in the data, active means IC50 below about 9 µM; inactive means the rest.

SMILES	SKN-1 inh	NR1D1 modulator	PG9 Ab binder	EP2 modulator	EP2 antag	RAM network inh	PG9 binder conf	PGV04 counter	others
O=C1NC(=S)S/C1=C\c1cn(CCOc2ccc(F)cc2)c2ccccc12	.	.	.	-69.1	13.9	.	.	.
O=C(c1ccc(Cn2cc(Cl)cn2)o1)N1CCC[C@H]1[C@H](O)c1nc2ccccc2s1	.	.	.	1.3	8.5	.	.	.
CCCCNC(=O)Cc1c(OC)ccc2cc(Br)ccc12	5.4	3.1	8.6*	46.5	14.8	6.4	16.9*	20.8*
COc1ccc2c(-c3ccccc3)cc3nnnn3c2c1	10.2	15.5	9.9*	41.7	10.9	1.8	10.5*	23.6*
CCCc1cc(=O)oc2cc(C)cc(O)c12	6.0	-1.4	9.3*	-3.8	22.2	1.5	14.2*	19.4*
CCOc1ccc(/C(O)=C2/C(=O)C(=O)N(c3ccccn3)C2c2ccc(Cl)cc2)c(C)c1 (stereo not drawn)	-9.9	1.9	11.4*	.	.	.	12.7*	19.1*
CCOc1ccc(/C=N/OCC(=O)Nc2cc(C)on2)cc1	0.3	-1.0	0.9	-36.6	5.2	2.2	.	.
Cc1ccc(NC(=O)CSc2nnc(CSc3nc(C)cc(C)n3)n2Cc2ccco2)cc1	.	.	.	11.8	4.0	.	.	.
CCc1cccc(CC)c1NC(=O)Cn1c(-c2ccccc2Cl)nc2ccccc21	17.1	1.2	17.0*	-15.8	2.4	0.6	18.9*	24.7*
c1ccc(-c2nccc(-c3ccc(-n4cnc5ccccc54)cc3)n2)cc1	-5.4	-5.5	15.2*	48.2	.	0.7	19.4*	14.2*	PG9 binder DR=i;PGV04 binding DR=i;PG126 binding DR=i
Cc1cc2nc(C3CCCN3C(=O)c3cc(-c4ccco4)[nH]n3)[nH]c2cc1C (stereo not drawn)	.	.	.	-50.1	.	.	.	.
COc1ccc(CCNC(=O)c2sc3nc4cc(C)ccc4cc3c2N)cc1OC	.	.	.	-68.2	19.3	.	.	.
COc1ccc2cc(Br)ccc2c1CC(=O)NCC1CCCO1 (stereo not drawn)	-10.0	-1.6	7.6	50.6	15.8	2.2	.	.
CCOc1ccc(S(=O)(=O)Nc2nc3ccccc3nc2-n2ccc(=NC(=O)c3cccs3)cc2)cc1	2.0	9.4	20.2*	-0.1	44.5*	5.5	31.3*	72.6*
Cc1cc(C=O)c(C)n1-c1ccc(Oc2ccc([N+](=O)[O-])cn2)cc1	0.6	4.6	8.6*	-2.3	3.8	5.0	10.2*	15.4*
Cc1c(CN2CCc3nc(N4CCCCCC4)[nH]c(=O)c3C2)c(=O)n(C)c(=O)n1C	.	.	.	-3.7	4.0	.	.	.
COc1ccc2[nH]c(=O)c(CN(Cc3ccco3)S(=O)(=O)c3ccc(F)cc3)cc2c1	.	.	.	-76.2	13.2	.	.	.
Cc1ccc(Sc2c(O)c3ccccc3n(C)c2=O)cc1	-2.6	1.7	13.7*	55.8	18.4	1.1	16.8*	24.2*
COC(=O)Cc1c(C)c2c(O)cc(C)cc2oc1=O	1.7	-0.6	10.4*	56.6	16.7	0.4	18.1*	17.6*	PG9 binder DR=i;PGV04 binding DR=i;PG126 binding DR=i
CCCCn1c(NC(=O)c2ccco2)c(S(=O)(=O)c2ccc(C)cc2)c2nc3ccccc3nc21	17.6	-5.3	17.5*	53.9	11.2	4.5	21.4*	24.5*
O=C(Nc1nccs1)c1cc2sccc2n1Cc1ccc(F)cc1	14.6	15.9	9.4*	0.6	11.0	4.0	14.8*	19.4*
Cc1cc2ccccc2n2c(=O)n(CCNC(=O)c3ccnn3C(C)C)nc12	.	.	.	-10.6	0.8	.	.	.
CCCNC(=O)Cc1c(OC)ccc2cc(Br)ccc12	-6.5	8.0	11.0*	53.9	20.2	1.9	23.7*	30.7*
COc1ccc(CNC(=O)CN(C(=O)c2cc3sccc3n2C)C2CCCC2)cc1	5.4	3.3	12.6*	9.3	13.2	1.8	11.4*	14.2*
CCCOc1ccc(/C(O)=C2\C(=O)C(=O)N(c3ccccn3)C2c2ccccc2F)cc1C (stereo not drawn)	3.8	-3.9	21.2*	.	.	.	17.1*	24.3*
SMILES	SKN-1 inh	NR1D1 modulator	PG9 Ab binder	EP2 modulator	EP2 antag	RAM network inh	PG9 binder conf	PGV04 counter	others
Cc1cc(=O)n2c(C(=O)Nc3ccc(C(=O)OC(C)C)cc3)c(C(=O)Nc3ccccc3)sc2n1	4.9	18.2	12.2*	-4.2	7.6	2.1	22.1*	31.0*
COC(=O)c1cc(-c2cccc(OC)c2)c2c(=O)[nH]c(=O)n(C)c2n1	11.9	8.5	8.8*	.	.	.	18.1*	24.0*
CC(=O)NC1CC2CCCC(C1)N2C(=O)Nc1ccccc1Cl (stereo not drawn)	.	.	.	-8.7	5.2	.	.	.
Cc1cc2c(s1)c1cnn(CC(=O)N3CCCCC3)c(=O)c1n2Cc1ccc(F)cc1	.	.	.	7.8	.	.	.	.
COc1cc(NS(=O)(=O)c2ccc(N/C=C\C(=O)c3ccc(C)cc3)cc2)nc(OC)n1	7.3	2.6	-0.2	.	19.7	.	.	.
C=CCNC(=O)c1cc(-c2ccc(Br)cc2)on1	7.9	4.1	9.4*	-13.6	.	0.8	25.3*	28.1*
O=C1COc2ccc(C(=O)COC(=O)c3ccc(F)cc3Cl)cc2N1	-1.7	14.1	31.8*	.	.	.	36.8*	46.8*
O=C(CCc1nc2sc3c(c2c(=O)[nH]1)CCCC3)Nc1ccccc1Cl	-2.1	3.7	17.4*	.	.	.	18.7*	33.9*
Cc1cccc(NC(=O)CSc2nnc(-c3cccnc3)n2C)c1C	.	.	.	-6.3	5.9	.	.	.
Cc1ccccc1NC(=S)NCc1ccc2c(c1)cc(C)n2C	23.6	-7.5	-2.7	-39.5	7.0	3.9	.	.
COc1ccc(CNC(=O)C(C#N)c2nc3ccccc3nc2N2CCN(C)CC2)cc1 (stereo not drawn)	5.5	-0.7	-1.3	-27.1	10.1	-0.4	.	.
NC(=O)C1CCN(C(=O)CSc2nc(-c3ccco3)cc(C(F)(F)F)n2)CC1	.	.	.	-27.6	4.3	.	.	.
CC1CCN(c2ccc(C(=O)N3CCC4(CC3)NC(=O)c3ccccc3N4)cc2)CC1	.	.	.	-10.5	5.0	.	.	.
COc1ccc(S(=O)(=O)NNC(=O)c2csc(-n3nc(C)cc3C(F)(F)F)n2)cc1OC	1.1	-4.6	10.4*	29.2	8.5	0.8	6.9	11.4*
O=c1oc(-c2nccc3ccccc23)nn1Cc1cccnc1	.	.	.	-29.1	.	.	.	.
COc1cccc(Nc2nn3c(=O)c4ccccc4nc3s2)c1	1.5	.	.	.	.	.	.	.
COc1ccc2ccc(OCC(=O)Nc3cc(C)on3)cc2c1	-0.4	9.7	21.1*	.	.	.	24.9*	33.9*
Cc1nonc1NC(=O)CSc1nc(C2CCCCC2)nc2ccccc12	35.0	0.4	-0.3	20.6	4.0	5.8	.	.
CCOC(=O)c1ccc(NC(=O)N2CCn3cnnc3C2)cc1	.	.	.	-28.0	0.0	.	.	.
